Shown are actives, neighbours in structure and some others; about 1.4% of the full set was active somewhere.
GLD-1 TGE inh: GLD-1-TGE RNA interaction inhibition (C. elegans) | Q17339 | purified GLD-1 + fluorescein TGE RNA, fluorescence polarization | inhibition, % at 5.96 µM | 320,000 compounds, 0.44% hits | AID 2280;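 active = percent inhibition above a per-plate cutoff, the plate mean of test compounds plus 3 SD, cut at about 30% in these data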;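 note: 0% = DMSO wells with GLD-1 and probe and 100% = wells lacking GLD-1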
Target sequence (Q17339 whole entry, looked up): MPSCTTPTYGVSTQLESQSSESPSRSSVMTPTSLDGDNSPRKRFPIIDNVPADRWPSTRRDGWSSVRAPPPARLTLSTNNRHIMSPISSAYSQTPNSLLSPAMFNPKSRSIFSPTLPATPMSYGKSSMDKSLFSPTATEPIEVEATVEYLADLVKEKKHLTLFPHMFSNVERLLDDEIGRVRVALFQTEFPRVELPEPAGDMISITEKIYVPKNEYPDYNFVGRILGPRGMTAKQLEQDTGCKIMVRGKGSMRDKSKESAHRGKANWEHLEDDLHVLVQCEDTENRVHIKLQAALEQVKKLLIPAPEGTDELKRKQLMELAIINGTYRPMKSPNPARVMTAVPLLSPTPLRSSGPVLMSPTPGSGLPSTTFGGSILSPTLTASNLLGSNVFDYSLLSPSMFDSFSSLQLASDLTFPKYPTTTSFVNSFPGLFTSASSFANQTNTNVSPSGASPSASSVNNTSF
EBV gp42 inh: EBV gp42 inhibition; Q1HVG2; inhibition, % (tested at 21.74 µM); 220,000 compounds, 0.42% hits; Fluorescence polarization binding assay, mP read-out; in the data active = inhibition above about 50%
MEX-5 binding: C. elegans MEX-5 TCR-2 RNA binding activity | activity score (negative = inhibition of binding), % at 10 µM | 300,000 compounds, 0.38% hits | Q9XUB2 | AID 1832 | MEX-5/FITC-TCR2 RNA binding, fluorescence polarization; hits give low values;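 active = inhibition past about -25% in most replicates, and total fluorescence under double the plate's negative control median, limit read from the data; inconclusive = replicates evenly split on the limit, or fluorescence at least double controls; inactive = too little inhibition in most replicates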;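 note: 0% = DMSO and -100% = 5 µM competing unlabeled TCR2 RNA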
eLon inh: E. coli protease La inhibition | AID 602123 | 360,000 compounds, 0.42% hits | purified E. coli Lon protease, fluorescence polarization | P0A9M0 | inhibition, % at 7.94 µM; in the data active = inhibition above about 13%, passing the limit was not always enough;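 note: 0% = enzyme with probe and DMSO and 100% = no enzyme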
MCL1 BIM primary: disrupts human MCL1 binding to BIM-BH3 peptide | Q07820 | GST-MCL1 / FITC-Bim-BH3 fluorescence polarization | inhibition, % at 10.9 µM | 320,000 compounds, 0.68% hits | AID 2057;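 active = inhibition above the mean inhibition of all tested compounds plus 3 SD, set per campaign, cut at about 40% in these data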;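 note: 0% = DMSO wells and 100% = unlabeled Bim-BH3 peptide control; higher means more loss of mP so more displacement of Bim peptide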
BCLXL inh: Bcl-xL (human) inhibition; 320,000 compounds, 0.7% hits; inhibition, % at 10.9 µM; GST-Bcl-xL / FITC-Bim BH3 peptide fluorescence polarization; Q07817;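 active = inhibition above the mean of all tested compounds plus 3 SD, cutoff set per campaign, cut at about 30% in these data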;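 note: 0% = DMSO wells and 100% = unlabeled Bim-BH3 peptide competitor; inhibitors lower millipolarization by displacing the labeled peptide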
* hit, by the source's call; ? = inconclusive; . = no result given.

SMILES	GLD-1 TGE inh	EBV gp42 inh	MEX-5 binding	eLon inh	MCL1 BIM primary	BCLXL inh
Cc1nnc(N(C)C(=O)c2ccc3c(c2)OCO3)s1	5	-18	0	3	4	6
Cc1ccc(Cn2c(C(C)Nc3nc(-c4ccc(C)cc4)cs3)nc3cc(Cl)c(Cl)cc32)cc1 (centres undefined)	-2	.	9	1	17	0
N=c1c(S(=O)(=O)c2ccc(Br)cc2)cc2c(=O)n3ccccc3nc2n1C1CCCCC1	-1	.	-45*	-8	-1	2
CCN1CCCC1Cn1cnc2c([nH]c3ccc(OC)cc32)c1=O (centres undefined)	1	-6	0	-6	2	9
O=C(NC1CCCCC1)c1cccc2c1C(=O)c1ccc(N3CCCC3)cc1S2(=O)=O	32*	.	.	-30	.	.
CCN=c1scc(C)n1/N=C/c1cc(Br)c(O)c(Br)c1	5	-2	0	3	12	7
Cc1cc(C)cc(C(O)c2ncc(-c3ccccc3Cl)[nH]2)c1 (centres undefined)	.	.	.	-17	.	.
O=[N+]([O-])c1cc(-c2ccc(/C=N/n3cnnc3)o2)ccc1Cl	-4	.	-40*	5	13	1
CC1/C(=N/O)CC(c2ccco2)NC1c1ccco1 (centres undefined)	-1	5	0	-6	0	-1
COc1ccc(-c2oc3ccccc3c2C#Cc2cncn2C)cc1	6	.	.	7	-5	1
COc1cc(C(c2c(C)[nH][nH]c2=O)c2c(C)[nH][nH]c2=O)cc([N+](=O)[O-])c1O	1	2	-81*	-6	10	2
Cc1c(NC(=O)COC(=O)c2ccc(S(=O)(=O)N3CCOCC3)cc2)c(=O)n(-c2ccccc2)n1C	1	0	0	-10	4	0
Cn1cc(/C=C/c2cc[n+](C)cc2)c2cc(Cl)ccc21	52*	.	?	-287	-15	15
CCOC(=O)C1CCCN(c2nc3ccccc3nc2C(C#N)C(=O)OCC)C1 (centres undefined)	-2	1	-7	-3	-8	-6
COc1cccc(=O)c2c(C)oc(C)c12	17	18	-71*	-2	17	20
O=S(=O)(c1ccccc1)N1CCNCC1	1	.	-1	0	5	3
NC(=S)N/N=C/c1cccc(O)c1O	1	5	-38*	-2	14	9
O=C1CCCC2=C1C(c1ccc(O)c(O)c1)c1c(ccc3ncccc13)N2 (centres undefined)	1	7	-9	9	52*	36*
COC(=O)COc1ccc(/C=C2/NC(=O)N(CC(=O)OC)C2=O)cc1	7	-7	0	3	-8	2
Oc1ccccc1C=NC1=NN(c2cccc(C(F)(F)F)c2)CC1	-3	113*	1	-8	6	10
COc1ccc(-c2cnc(C(O)c3ccc(C(C)(C)C)cc3)[nH]2)cc1 (centres undefined)	.	.	.	4	.	.
COc1ccc(Nc2nc3ccccc3nc2NS(=O)(=O)c2cccs2)c(OC)c1	4	22	-40*	-7	11	4
CC(C)(C)c1ccc(/C=N/NC(=O)C[n+]2ccccc2)cc1	8	.	1	15	-6	3
CNc1ccc(/C=C(\C#N)c2ccccn2)cc1[N+](=O)[O-]	15	-27	-6	2	40*	37*
O=C1NC2=C(C(=O)CCC2)C(c2ccccc2Cl)N1 (centres undefined)	-3	.	1	2	3	6
SMILES	GLD-1 TGE inh	EBV gp42 inh	MEX-5 binding	eLon inh	MCL1 BIM primary	BCLXL inh
C=CCn1c(O)c(CN2CCN(Cc3ccccc3)CC2)c(C)c(C#N)c1=O	23	-12	-5	9	25	29
COC(OC)c1ccnc(-c2ccc(OC(=O)c3cccs3)cc2)n1	0	59*	3	4	-2	1
COc1ccccc1NC(=O)C(=O)N/N=C/c1ccc([N+](=O)[O-])s1	.	79*	0	-9	.	.
COC(=O)c1cc(NC(=O)c2cccc(Cl)c2)c(=O)oc1/C=C/Nc1cc(C)cc(C)c1	-80	156*	-28*	.	-165	-98
O=S(=O)(Nc1cc(S(=O)(=O)N2CCOCC2)ccc1NCC1CCCO1)c1ccccc1 (centres undefined)	5	.	.	-22	9	4
O=C(/C=C/c1ccc(O)c(O)c1)O[C@H](Cc1ccc(O)c(O)c1)C(=O)O	.	-6	-98*	.	.	.
Cc1c(NC(=O)NC(=O)c2ccc(F)cc2)c(=O)n(-c2ccccc2)n1C	2	-23	-3	-2	7	0
NS(=O)(=O)c1ccc(CCNC(=O)c2cc(-c3ccccn3)nc3ccc(Br)cc23)cc1	6	-19	-4	-3	5	-1
N#Cc1cc(-c2ccccc2)nn1-c1ccccc1	-2	-32	-9	-1	43*	45*
COc1ccc(C(=O)NC2(C(F)(F)F)C(=O)N(Cc3ccco3)C3=C2C(=O)CC(C)(C)C3)cc1OC (centres undefined)	1	77*	?	-1	-3	0
CNc1ncnc(NC)c1[N+](=O)[O-]	.	.	.	7	.	.
Cc1ccc(N/N=C(\C#N)C(=O)c2ccsc2)cc1	7	-14	-1	4	-1	6
CC12CCC(C(=O)N(NC(=O)c3cc(Cl)ccc3O)C1=O)C2(C)C (centres undefined)	-23	0	0	6	7	8
CN(C)c1ccc(NC(=O)CSc2nc3c(c(=O)[nH]2)CCCC3)cc1	2	-9	-1	-9	8	8
COc1ccc(C(=O)N=c2c(C#N)cc3c(=O)n4cccc(C)c4nc3n2Cc2ccco2)cc1	.	22	-41*	.	.	.
Cc1nnc(NC(=O)COc2ccc3c(C)cc(=O)oc3c2)s1	0	51*	1	-1	23	5
c1ccc(-c2nc(-c3ccco3)n3ccccc23)cc1	21	44	-12	-17	45*	65*
CN=c1scc(C)n1/N=C/c1cc(Br)c(O)c(OC)c1	6	5	2	9	7	7
O=C(NCc1ccc(Cl)c(Cl)c1)c1cc(C2CCCCN2C(=O)c2ccccn2)on1 (centres undefined)	.	.	.	-16	.	.
Cc1cc(NS(=O)(=O)c2ccc(Nc3nc(-c4ccc(C)c(C)c4)cs3)cc2)no1	6	11	3	-9	-3	1
O=[N+]([O-])c1cc(-c2ccc(C(=S)N3CCOCC3)o2)ccc1Cl	19	1	-1	-1	43*	37*
Cc1nnc(N2C(=O)C(O)=C(C(=O)c3ccco3)C2c2ccc(F)cc2)s1 (centres undefined)	45*	76*	-27*	9	27	33*
COc1cccc2sc3ccc(NCCC4CCCN4C)cc3c(=O)c12 (centres undefined)	36*	.	-3	6	30	33*
Nc1nc(NCCOCCO)nc(NC2CCCCC2)c1[N+](=O)[O-]	-4	.	2	6	4	4
